High-throughput results: PubChem BioAssay, several laboratories
An excerpt weighted towards active compounds, which were near 4.9% of everything screened.
PP5 inh: PP5 (human) phosphatase inhibition; P53041; purified PP5c, OMFP substrate fluorescence; inhibition, % at 6.7 µM; 320,000 tested, 0.18% active; AID 1987;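 active = inhibition above the campaign's mean inhibition across all tested compounds plus 3 SD, cut at about 9.5% in these data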
Mdm2-MdmX inh: human Mdm2/MdmX binding inhibition; SaOS-2 split-luciferase Mdm2/MdmX complementation, luminescence; inhibition, % at 8 µM; 330,000 tested, 3% active; AID 485346;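 active = inhibition of at least 50% at 8 µM in the primary screen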
Beta cell apopt: beta cell apoptosis inhibition | protection from apoptosis, % (no concentration beside the values) | INS-1E cytokine-induced death, ATP luminescence, 48 h; percent of positive-control rescue, neutral wells zero | 300,000 tested, 0.8% active | AID 435005;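 active = Every replicate reaches about 75%, or at least half do and their mean reaches it too, limit read from the data; inconclusive = At least half of replicates reach the limit but their mean does not; inactive = Under half of replicates reach the limit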;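 note: higher means more ATP so stronger rescue from cytokine killing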
Calb FLC: C. albicans growth modulation with fluconazole; C. albicans CaCi-2 (fluconazole-resistant clinical isolate) + fluconazole, Alamar Blue growth, 48 h; growth inhibition, % (test concentration not listed); 300,000 tested, 0.57% active; AID 1979;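 active = growth inhibition above about 58% in most replicates, limit read from the data, passing the limit was not always enough; inconclusive = exactly half the replicates above a set limit; inactive = most replicates below a set limit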;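 note: all wells also contain fluconazole at 8 µg/ml as a sub-toxic cotreatment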
CSC inhib: blocks cancer stem cells; cancer stem cell-like cells viability, luminescence; inhibition, % at 7.5 µM; 300,000 tested, 1.1% active; in the data active = inhibition above about 75%; inconclusive = no clear call, values can overlap the other calls; tested in HMLE shEcad cells
PP1 counter: blocks human PP1-alpha phosphatase, a PP5 counter-screen; inhibition, % at 6.7 µM; 320,000 tested, 0.9% active; purified PP1alpha, OMFP fluorescence; P62136;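 active = inhibition above the mean inhibition of all tested compounds plus 3 SD, computed separately for each screening campaign, cut at about 15% in these data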
Mdm2-MdmX conf: human Mdm2/MdmX binding inhibition, confirmed | shares compounds with Mdm2-MdmX inh | luminescent assay | inhibition, % at 8 µM | 10,000 tested, 55% active; in the data active = inhibition above about 40%
FLuc counter: counter-screen for Mdm2/MdmX inhibitors: full-length luciferase; 6,200 tested, 77% active; SaOS-2 full-length luciferase counterscreen, luminescence; AID 504607; inhibition, % at 8 µM; shares compounds with Mdm2-MdmX inh;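 active = mean inhibition at 8 µM reaching about 37%, which flags the compound as non-specific, limit read from the data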;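 note: p53-null SaOS-2 cells with luciferase driven by a doxycycline-inducible promoter; compound on cells about two nights before reading with doxycycline added after day one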
Numbers stand for hits; i = inactive; ? = inconclusive; nt = no result shown.

SMILES | PP5 inh | Mdm2-MdmX inh | Beta cell apopt | Calb FLC | CSC inhib | PP1 counter | Mdm2-MdmX conf | FLuc counter
Cc1ccc(-c2nc(C(=O)NCCCN(C)C)cc3c2[nH]c2ccccc23)cc1 | i | 66.4 | i | i | i | i | i | nt
Nc1c(S(=O)(=O)c2cccs2)c2nc3ccccc3nc2n1/N=C/c1cccc(O)c1 | i | 79 | i | i | 97 | i | 56 | 86
CN1CCN(CCCNC(=O)c2ccc(/C=C3\Oc4ccccc4N(Cc4ccccc4F)C3=O)cc2)CC1 | i | 92 | i | i | i | i | i | nt
CCc1ccccc1N(CC)C(=O)C1CCN(c2ncnc3c2nc2n3CCCCC2)CC1 | i | 64 | i | i | i | i | i | nt
O=C(N/N=C/c1cc(Br)c(Br)s1)c1ccncc1 | i | 51 | 85 | i | i | i | i | nt
COc1cccc(-c2nnc3sc(C4CCCCC4)nn23)c1 | i | 85 | i | i | i | i | 78 | i
O=C(c1ccc(Cl)cc1)N1CCCCC(Sc2nnc(-c3ccc4c(c3)OCO4)o2)C1=O (stereo not drawn) | i | 84 | i | i | i | i | 82 | 50
COc1cc(/C=C2\SC(=O)NC2=O)ccc1Oc1ccc([N+](=O)[O-])cc1[N+](=O)[O-] | i | i | i | i | i | i | nt | nt
COc1ccc(O)c(CN2CCC(n3nccc3NC(=O)CCOc3ccccc3)CC2)c1 | i | i | i | i | i | i | nt | nt
CCOC(=O)C1(CC2CCCCO2)CCN(Cc2cn[nH]c2-c2cccc(F)c2)CC1 (stereo not drawn) | i | i | i | i | i | i | nt | nt
Cc1oc(-c2ccc(Cl)cc2)cc1C(=O)/C(C#N)=C/Nc1ccccc1 | i | 61.9 | i | i | i | i | i | nt
O=C(NCc1ccco1)c1cccc2c1C(=O)c1ccc(/C=C/c3ccccc3)cc1S2(=O)=O | nt | 53 | i | nt | i | nt | 47 | 69
Cc1nn(CC(=O)NCCCN2CCCCC2)c(=O)c2cc(-c3ccccc3)nn12 | i | i | i | i | i | i | nt | nt
O=C(O)c1nc(-c2ccccc2)n(-c2ccccc2)n1 | i | i | i | i | i | i | nt | nt
CCOC(=O)c1c(C)[nH]c(C(=O)N/N=C\c2ccccc2Cl)c1C | i | i | i | i | i | i | nt | nt
CON(C)S(=O)(=O)c1cccc(C(=O)N(CC(=O)Nc2ccccc2C(F)(F)F)Cc2ccco2)c1 | nt | i | i | nt | i | nt | nt | nt
COc1ccc(C2c3ccc4ccccc4c3Oc3ncn(CCN4CCOCC4)c(=N)c32)cc1OC (stereo not drawn) | i | 69 | nt | i | nt | i | 47 | 67
COc1ccc(-c2sc3cc(OC)c(OC)cc3c2C#CCO)cc1 | nt | i | nt | nt | nt | nt | nt | nt
N#C/C(=C\c1cn(CCOc2ccccc2)c2ccccc12)C(=O)NCC1CCCO1 (stereo not drawn) | i | i | i | i | nt | i | nt | nt
CCOc1ccc2nc(N3C(=O)C(O)=C(C(=O)c4ccco4)C3c3ccco3)sc2c1 (stereo not drawn) | i | i | i | nt | i | i | nt | nt
Cc1onc(-c2ccccc2Cl)c1C(=O)NNC(=O)C1CCN(Cc2ccccc2)CC1 | i | i | i | i | i | i | nt | nt
CCOC(=O)CSc1cccc2cccnc12 | i | 77 | i | i | i | i | i | nt
CCCn1c(=N)c(C(=O)NCc2ccc3c(c2)OCO3)cc2c(=O)n3cccc(C)c3nc21 | i | 70 | i | i | i | i | i | nt
COc1ccc(S(=O)(=O)N2CCCC(C(F)(F)F)C2)cc1 (stereo not drawn) | i | i | i | i | i | i | nt | nt
CCOC(=O)CNC(=O)CCc1nnc2ccc(N3CCC(C)CC3)nn12 | i | i | i | i | i | i | nt | nt
SMILES | PP5 inh | Mdm2-MdmX inh | Beta cell apopt | Calb FLC | CSC inhib | PP1 counter | Mdm2-MdmX conf | FLuc counter
O=C(N/N=C\c1ccc(Cl)s1)c1ccc(Cn2cccn2)o1 | i | i | i | i | i | i | nt | nt
CCCC(=O)NC(c1ccc(OC)cc1)c1ccc2cccnc2c1O (stereo not drawn) | i | 82 | 97 | 102 | 119 | i | 78 | 50
CCCCCNC1=CC(=O)CC(c2ccccc2)C1 (stereo not drawn) | i | i | i | i | i | i | nt | nt
CCCc1cnc(N2CCN(C(=O)c3ccc(OC)cc3)CC2)nc1 | i | i | i | i | i | i | nt | nt
COc1ccc2[nH]c3c(N4CCC(O)(c5cccc(C(F)(F)F)c5)CC4)ncnc3c2c1 | i | 75 | i | i | i | i | 67 | i
CCOC(=O)C1CCN(C(=O)c2cc(COc3ccc(F)cc3F)on2)CC1 | i | i | nt | i | i | i | nt | nt
O=C(CC1C[C@H](C(=O)N2CCCCC2)[C@@]2(CCc3ccccc3)c3[nH]c4ccccc4c3CCN2C1=O)NCc1cccc(C(F)(F)F)c1 (stereo partly drawn) | nt | i | i | nt | nt | nt | nt | nt
Cc1ccc(NC(=O)c2ccccc2OCC(=O)c2ccc(F)cc2)cc1 | i | i | i | i | i | i | nt | nt
CCN(CC)CCSc1nc2ccccc2c(=S)n1-c1ccccc1 | i | 51 | i | i | i | i | i | 94
CCN1CCN(Cc2ccc(NC(=O)c3ccc(C)c(/C=C/c4cnc(Nc5cc(N6CCNCC6)nc(C)n5)cn4)c3)cc2C(F)(F)F)CC1 | i | 88 | i | i | i | i | 55 | 37
CCN(C(=O)C1CC1)C1CCS(=O)(=O)C1 (stereo not drawn) | i | i | i | i | i | i | nt | nt
CCn1nc(C)c(CNCc2cn[nH]c2-c2cc3ccccc3o2)c1C | i | i | i | i | i | i | nt | nt
CCOC(=O)c1cc(-c2ccccc2)sc1NC(=O)CC | i | i | i | i | i | i | nt | nt
NNc1nc2c(-c3cccc(C(F)(F)F)c3)nnn2c2ccccc12 | nt | 56 | i | i | i | nt | i | nt
Cc1[nH]c2ccccc2c(=O)c1C(=O)/C=C/c1ccccc1 | i | 100 | i | i | i | i | 100 | 52
O=C(/C=C/c1ccc(Cl)c([N+](=O)[O-])c1)Nc1cccc(NC(=O)c2ccco2)c1 | i | 53 | i | i | ? | i | i | nt
O=C(Nc1nnc(-c2ccc(F)cc2)o1)c1cc(Cl)sc1Cl | i | 62 | nt | i | nt | i | i | 38
COc1cccc(/C=N/NC(=O)c2ccc(N3CCCC3=O)cc2)c1 | i | i | i | i | i | i | nt | nt
C=CC[C@@H](CC(=O)N[C@@H](CO)Cc1ccccc1)C(=O)NC[C@@H](OC(=O)[C@@H](CC=C)Cc1ccc(F)cc1)c1ccccc1 | nt | 52 | i | nt | i | nt | i | nt
Cc1cc(NC(=S)N(CCN2CCCCC2)Cc2ccco2)ccc1Cl | i | i | nt | i | nt | i | nt | nt
O=[N+]([O-])c1ccc(Cl)c(-c2ccc(/C=N/c3c(-c4ccco4)nc4ccccn34)o2)c1 | i | 66 | i | i | i | i | i | nt
Nc1c(C(=O)NCc2ccccc2)c2nc3ccccc3nc2n1CCCN1CCOCC1 | i | i | i | i | i | i | nt | nt
